For this assay, the system named is Renilla luciferase (RLuc). Put plainly: residual bioluminescent signal relative to negative control without GSH; higher = less interference (more residual luciferase signal). Particulars: screening conditions buffer. How it is done: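 Selected metal salts at 3-4 concentrations tested on purified FLuc, NLuc or RLuc in screening buffer with 0, 0.2 or 2 mM glutathione added; 10 min enzyme pre-incubation at RT, luminescence 10 min after substrate. Signal normalised to negative control without GSH (% N_VALUE); triplicate wells.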

Setting [1] is: metal salt concentration 1 mM, glutathione 0 mM.
[2] abbreviates: metal salt concentration 1 mM, glutathione 0.2 mM.
Setting [3] is: metal salt concentration 1 mM, glutathione 2 mM.

± gives the standard deviation of the averaged measurements.

Take `[Cl][Fe]([Cl])[Cl]` [iron(III) chloride]: the residual bioluminescent signal (metal salt concentration 0.005 mM, glutathione 0 mM) is 115 ± 9.3%; the residual bioluminescent signal (metal salt concentration 0.005 mM, glutathione 0.2 mM) turned out to be 116 ± 14%; the residual bioluminescent signal (metal salt concentration 0.005 mM, glutathione 2 mM) was determined as 161 ± 26%; the residual bioluminescent signal (metal salt concentration 0.536 mM, glutathione 0 mM) is 36.6 ± 8%; the residual bioluminescent signal (metal salt concentration 0.536 mM, glutathione 0.2 mM) is 53 ± 4.8%; the residual bioluminescent signal (metal salt concentration 0.536 mM, glutathione 2 mM) is 101 ± 13%. The residual bioluminescent signal reads like this: under setting [1], 33.4 ± 2%; under setting [2], 39.3 ± 5.5%; under setting [3], 48.9 ± 13%; (metal salt concentration 5 mM, glutathione 0 mM) 2.29 ± 1.6%; (metal salt concentration 5 mM, glutathione 0.2 mM) 0.915 ± 0.4%; (metal salt concentration 5 mM, glutathione 2 mM) 2.06 ± 1.4%.

Take `[Cl][Fe][Cl]` [iron(II) chloride]: the residual bioluminescent signal (metal salt concentration 0.02 mM, glutathione 0 mM) came out at 86.2 ± 14%; the residual bioluminescent signal (metal salt concentration 0.02 mM, glutathione 0.2 mM) was determined as 91.9 ± 18%; the residual bioluminescent signal (metal salt concentration 0.02 mM, glutathione 2 mM) amounted to 122 ± 5.5%; the residual bioluminescent signal (metal salt concentration 0.118 mM, glutathione 0 mM) worked out at 47.6 ± 13%; the residual bioluminescent signal (metal salt concentration 0.118 mM, glutathione 0.2 mM) amounted to 56.5 ± 11%; the residual bioluminescent signal (metal salt concentration 0.118 mM, glutathione 2 mM) amounted to 75.7 ± 7.6%. For the same compound, the residual bioluminescent signal is, setting by setting: (metal salt concentration 0.5 mM, glutathione 0 mM) 16.5 ± 3.1%; (metal salt concentration 0.5 mM, glutathione 0.2 mM) 22.9 ± 4.2%; (metal salt concentration 0.5 mM, glutathione 2 mM) 31.1 ± 5.1%; under setting [1], 12.3 ± 4.2%; under setting [2], 18.7 ± 10%; under setting [3], 32 ± 11%.

Source of the values: the supplement of paper PMC11628255, “Interference of metal ions on the bioluminescent signal of firefly, Renilla, and NanoLuc luciferases in high-throughput screening assays” (Frontiers in Chemistry, 2024).
